MITF TRPM1 inh = inhibitors of MITF-dependent TRPM1 promoter reporter, primary screen, cell-based, SK-MEL-5, single point, luciferase; SK-MEL-5 TRPM1 promoter luciferase, 24 h; inhibition, % at 12.5 µM; 330,000 compounds, 0.83% hits; AID 488899, 2010;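 active means mean inhibition across replicates of 60% or more, whatever share of single replicates reaches that level; inconclusive means some that reach 60%, reason not given; inactive means mean inhibition across replicates below 60%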
Wnt bcat act = Wnt/beta-catenin pathway activators, primary screen, cell-based, plate reader, single point; activation, % at 9.35 µM; 300,000 compounds, 1.2% hits; Wnt/beta-catenin reporter cell assay, activator; in the data active means activation above about 30%, passing the limit was not always enough; inconclusive means no clear call, values can overlap the other calls;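 further: 0% = neutral control wells and 100% = positive control wells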
MITF act = activators of MITF-driven TRPM1 promoter reporter, primary screen, cell-based, SK-MEL-5, luciferase, single point; activation, % at 12.5 µM; SK-MEL-5 TRPM1-promoter luciferase, 24 h; % of positive control, neutral wells = 0; 300,000 compounds, 0.75% hits;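 active means mean activation of at least 80% with every replicate also reaching 80%; inconclusive means mean reaches 80% but some replicate falls short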;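 further: 0% = neutral control wells and 100% = parthenolide positive control wells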
esBAF inh = Bmi1 luciferase reporter increase in mESCs, primary screen, esBAF inhibitor project, mouse ES cells, Bmi1 luciferase knock-in, single point; 24 h; 100% = twice the neutral-well signal; reporter increase, % at 12.5 µM; 350,000 compounds, 2% hits; AID 602393, 2012; in the data active means activation above about 40%; inconclusive means no clear call, values can overlap the other calls;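 further: 0% = median of the plate's neutral control wells and 100% = double that signal; a rise in the Bmi1 reporter signal indicates esBAF inhibition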
PAX8 reporter = inhibitors of PAX8-driven TPO luciferase reporter, primary screen, RMG-I cells, single concentration | SteadyGlo, 24 h | inhibition, % at 12.6 µM | 360,000 compounds, 1.2% hits;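 active means mean replicate inhibition at least 60% with every replicate also reaching 60%; inconclusive means only one of the two criteria is met; inactive means mean below 60% and not all replicates reaching 60%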;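 further: luciferase light reporting Pax8 driven TPO promoter activity; plate controls were median of neutral control wells for no effect and mitoxantrone controls for full effect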
EWS-Fli block = EWS/Fli-driven NR0B1 reporter inhibitors, primary screen, A673 cells, NR0B1 luciferase, luminescence, MLPCN library. 350,000 compounds, 0.67% hits. inhibition, % at 12.6 µM. viability-normalised. AID 651661, 2012;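 active means mean inhibition of at least 50% after viability correction, with every replicate also passing that limit; inconclusive means mean reaches 50% but only one of two replicates passes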;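 further: firefly luciferase signal divided by Alamar Blue viability fluorescence both relative to DMSO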
DNA binder FP = DNA binders by acridine orange displacement, dose response, counter-screen for EWS/Fli inhibitor project, biochemical, fluorescence polarization, cherry-pick | shares compounds with EWS-Fli block | salmon sperm DNA acridine orange fluorescence polarization | AC35, µM (top dose mostly 68 µM), for inactives: at the highest dose activity change, negative = DNA binding | 640 compounds, 2% hits;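 active means fitted curve reaches a 35% signal fall AC35 below twice the sample's top valid tested dose, actives reach about 48 µM in these data; inactive means the rest, including activity in the rising direction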;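 further: lower polarization ratio signals compound binding to DNA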
Starred values were filed as active, the others as inactive; u = inconclusive; x = no result shown; ! = a repeat was not active. Rows were chosen to be rich in hits. Some 4% of all compounds tested hit in one or more screens of this group.

SMILES	MITF TRPM1 inh	Wnt bcat act	MITF act	esBAF inh	PAX8 reporter	EWS-Fli block	DNA binder FP
COc1ccc(OC)c(/C=C/c2ccnc3ccccc23)c1	4.9	-12.8	x	x	32.6	70.4*	-14.3%
CC(C)(C)c1ccc(Oc2ccc(NC(=O)c3ccccc3C(=O)O)cn2)cc1	x	2.2	x	x	14.3	62.8*	2.2%
CC1(C)CC(=O)C(/C=N/c2ccccn2)=C(O)C1	2.0	x	-1.2	-5.9	x	x	x
O=C1/C(=C\c2ccc3ccccc3c2)CCCc2ccccc21	-35.1	x	41.5	30.4	x	x	x
CNC[C@H]1OCCCC[C@H](C)Oc2ccc(NS(=O)(=O)c3ccccc3)cc2C(=O)N([C@@H](C)CO)C[C@@H]1C	x	x	x	-6.6	-5.1	-1.9	x
Cc1ccc(/C=C/C(=O)N2CCN(S(=O)(=O)c3c(C)c(C)cc(C)c3C)CC2)o1	11.9	-12.1	-3.3	x	15.4	85.4*	0.1%
Cc1ccc(C(=O)O/N=C(\N)c2ccccn2)cc1	67.4*	0.0	-69.0	-78.8	105.1*	51.9*	2.7%
CO[C@H]1CN(C)C(=O)c2cc(NC(=O)c3ccc(Oc4ccccc4)cc3)ccc2OC[C@H](C)NC[C@@H]1C	x	x	x	-0.7	35.8	57.9*	-17.8%
CCN(CC)C(=O)Oc1ccc2c(=O)c(-c3ccccc3)coc2c1	-81.5	x	77.6	26.1	x	x	x
C[C@H](CO)N1C[C@H](C)[C@H](CN(C)C(=O)Nc2ccc(C(F)(F)F)cc2)OCCCC[C@H](C)Oc2ccc(NC(=O)Nc3ccc(C(F)(F)F)cc3)cc2C1=O	x	x	x	-5.9	32.5	2.2	x
C[C@@H]1CCCCO[C@@H](CN(C)C(=O)C2CCCCC2)[C@H](C)CN([C@@H](C)CO)C(=O)c2cc(NS(=O)(=O)c3cn(C)cn3)ccc2O1	x	x	x	6.3	17.3	-0.1	x
O=C(CC1CC1)N1CC(=O)N2[C@@H](CO)[C@H](c3ccc(C#Cc4ccccc4)cc3)[C@@H]2C1	x	x	x	x	x	5.4	x
C[C@H]1O[C@@H](O[C@H]2[C@@H](O)C[C@H](O[C@H]3[C@@H](O)C[C@H](O[C@H]4CC[C@@]5(C)[C@H](CC[C@@H]6[C@@H]5C[C@@H](O)[C@]5(C)[C@@H](C7=CC(=O)OC7)CC[C@]65O)C4)O[C@@H]3C)O[C@@H]2C)C[C@H](O)[C@@H]1O	67.2*	-22.1	-68.1	1.4	109.4*	65.8*	-3.7%
O=C1CN(c2ccccc2)C(=O)N1	2.5	0.7	x	x	6.5	22.8	x
CC(=O)NCCNC(=O)C1(C)Cc2c(-c3ccc(NC(C)=O)cc3)ccnc2O1 (stereo not drawn)	x	-2.0	x	-3.4	2.6	-6.6	x
C[C@H](CO)N1C[C@H](C)[C@H](CN(C)Cc2ccncc2)Oc2ccc(NS(=O)(=O)c3ccccc3)cc2CC1=O	x	x	x	2.4	-13.3	-0.5	x
CCc1nc(SCc2ccc(Cl)cc2)n[nH]1	-7.6	13.0	12.3	x	-94.6	-54.1	x
O=C(COc1ccccc1)Nc1cccc(-c2nn[nH]n2)c1	0.7	-2.4	-0.9	-9.8	-14.0	6.4	x
CN1C(=O)c2cc(NC(=O)c3cccc(F)c3)ccc2OC[C@H]2O[C@H](CC(=O)N3CCc4ccccc4C3)CC[C@H]21	x	x	x	8.8	32.2	2.6	x
COC(=O)c1c(C)[nH]c(/C=N/Nc2ccccc2)c1C	-96.5	15.8	x	x	-33.4	54.0*	-16.7%
Oc1c(Cl)cc(Cl)c2cccnc12	21.6	13.2	-21.7	4.7	23.8	54.2*	-3.9%
O=C(CNC(=O)Cc1ccccc1)N=Nc1c(O)n(Cc2ccc3c(c2)OCO3)c2ccccc12	13.8	x	-14.9	x	4.0	66.1*	-7.0%
O=C1CCCC2=C1C(c1ccccn1)Nc1ccc(C(=O)c3ccccc3)cc1N2 (stereo not drawn)	10.4	-11.8	-9.4	x	3.2	79.6*	-6.2%
CCCNC(=O)C[C@@H]1CC[C@@H]2[C@@H](COc3ccc(NC(=O)C4CCCC4)cc3C(=O)N2C)O1	x	x	x	4.7	0.4	1.4	x
O=Cc1cnc(N2CCCCC2)s1	6.6	-1.4	-2.6	x	-25.3	-1.2	x
SMILES	MITF TRPM1 inh	Wnt bcat act	MITF act	esBAF inh	PAX8 reporter	EWS-Fli block	DNA binder FP
Cc1ccc(C(=O)N/N=C2\CCc3ccccc32)c(C)c1	-52.8	11.7	56.7	x	-107.0	-49.7	x
COc1cccc(S(=O)(=O)N(C)C[C@H]2OCc3cnnn3CCCC(=O)N([C@@H](C)CO)C[C@H]2C)c1	x	-1.1	x	-1.5	-17.4	60.4*!	-12.0%
CNC[C@@H]1Oc2cc(C#CCN(C)C)ccc2S(=O)(=O)N([C@H](C)CO)C[C@H]1C	x	x	x	-1.5	x	0.6	x
CCC(C)NC(=O)CSc1nc(-c2cccs2)cc(C(F)(F)F)n1 (stereo not drawn)	9.9	x	-4.8	1.2	x	x	x
O=c1cc(CN2CCN(Cc3ccccc3)CC2)c2ccc(O)c(O)c2o1	7.8	-1.8	-5.1	-2.5	28.7	51.7*	-5.1%
Oc1cccc(-c2nnc(-c3cccc(O)c3)nn2)c1	23.1	-0.5	-21.1	-72.6	3.3	72.2*	-9.9%
O=C(/C=C/c1ccc(F)cc1)NC(=S)N1CCCCC1c1cccnc1 (stereo not drawn)	2.6	1.0	-2.3	6.9	4.8	8.3	x
O=C(C[C@H]1CC[C@@H]2[C@H](COC[C@@H](O)CN2C(=O)Nc2ccc(Cl)c(Cl)c2)O1)NCc1ccc(Cl)cc1	x	x	x	5.2	5.0	-3.0	x
CO[C@H]1CN(C)C(=O)c2ccc(NC(=O)c3ccc(-c4ccccc4)cc3)cc2OC[C@H](C)NC[C@H]1C	x	x	x	-0.9	u	82.8*	-14.5%
C[C@H](CO)N1C[C@H](C)[C@@H](CN(C)Cc2ccc(C(F)(F)F)cc2)OCCCC[C@H](C)Oc2ccc(NC(=O)Nc3ccc(C(F)(F)F)cc3)cc2C1=O	x	x	x	-0.5	-8.9	-18.3	x
O=C(O)[C@H]1[C@H](CO)[C@H]2Cn3c(ccc(-c4cncnc4)c3=O)[C@H]2N1C(=O)C1CCCC1	x	x	x	x	x	0.4	x
